Among the data in PubChem BioAssay (EPA / NIEHS) are AC50 and outcome values, retold here.

Molecules are shown by their SMILES. Several values for one entry are separate records, joined by “and”; a condition that tells them apart may be missing. Equal values may be shown once. Inconclusive results are not listed. A structure can be active in one record and inactive in another. Activity calls are given as the source filed them. Rule for the calls, unless noted: active = hit-call score of the fitted dose curve at least 0.9, where 1 is the maximum; inactive = score below 0.9.

The nature of test [1]: ATG_PXRE_CIS: Attagene CIS-FACTORIAL HepG2 Assay for human Pregnane X Receptor Element (PXRE) (AID 2282957). Conditions: HepG2 Attagene CIS-FACTORIAL PXRE reporter, mRNA; actives raise or lower the signal. A digest of the protocol:
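HepG2 cells transiently transfected with cis-element-driven multiplexed reporter units; after 24 h chemical exposure, reporter mRNA measured by RT-PCR, 6-FAM labelling, HpaI digestion and capillary electrophoresis. Bidirectional fitting relative to DMSO.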

Test [2] can be described thus: ATG_RORE_CIS: Attagene CIS-FACTORIAL HepG2 Assay for human RAR-related Orphan Receptor Element (RORE) (AID 2282959). To be noted: HepG2 Attagene cis-factorial RORE reporter, mRNA; actives raise or lower the signal. A digest of the protocol:
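Transient MRTU transfection of human HepG2 liver cells (FuGene 6); 24 h compound exposure; TriZol RNA, oligo(dT) RT, PCR, FAM labeling, HpaI cut, CE fragment analysis. DMSO = negative control/baseline.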

Test [3] is described as follows: ATG_Sox_CIS: Attagene CIS-FACTORIAL HepG2 Assay for human SRY-box transcription factor (SOX) (AID 2282960). To be noted: HepG2 Attagene cis-factorial SOX reporter, mRNA; actives raise or lower the signal. A digest of the protocol: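 Endogenous factor activity in human liver HepG2 cells carrying transfected cis-regulated reporter units. RNA taken 24 h post-dose, reverse-transcribed, PCR-amplified and sized by capillary electrophoresis. Gain or loss of signal fitted relative to DMSO.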

Test [4] has as its target Transcription factor Sp1 (Homo sapiens) (UniProt P08047). The experiment in a line: ATG_Sp1_CIS: Attagene CIS-FACTORIAL HepG2 Assay for human Specificity Protein 1 (Sp1) (AID 2282961). Conditions: HepG2 Sp1 cis-reporter transcription, actives raise or lower the signal. A digest of the protocol: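 Transient MRTU-transfected HepG2, 24 h compound exposure. Total RNA → oligo(dT) RT → PCR of reporter → 6-FAM primer extension → HpaI digest → CE. Endpoint fitted both directions vs DMSO.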

Test [5] concerns the target Signal transducer and activator of transcription 3 (Homo sapiens) (UniProt P40763). The experiment in a line: ATG_STAT3_CIS: Attagene CIS-FACTORIAL HepG2 Assay for human Signal Transducer and Activator of Transcription 3 (STAT3) (AID 2282963). To be noted: HepG2, Attagene cis-factorial STAT3 reporter transcription; actives raise or lower the signal. In a few lines:
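HepG2 cells transiently transfected with cis-element-driven multiple reporter transcription units; after 24 h chemical exposure, reporter mRNA measured by RT-PCR, 6-FAM primer-extension labelling, HpaI digestion and capillary electrophoresis. Bidirectional fitting versus DMSO baseline.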

The nature of test [6]: ATG_TA_CIS: Attagene CIS-FACTORIAL HepG2 Assay for human TA Basal Promoter (AID 2282964). Conditions: HepG2 Attagene CIS-factorial TA basal promoter reporter; actives raise or lower the signal. A digest of the protocol:
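Transient MRTU transfection of HepG2 preceded 24 h compound exposure. Reporter mRNA levels were then read by RT-PCR with capillary electrophoresis, and this background-control endpoint was fitted bidirectionally to DMSO.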

The nature of test [7]: ATG_TCF_b_cat_CIS: Attagene CIS-FACTORIAL HepG2 Assay for human T-Cell-Factor with beta-catenin (TCF/b-cat) (AID 2282965). To be noted: HepG2 TCF/beta-catenin cis-reporter transcription, actives raise or lower the signal. In a few lines:
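HepG2 cells transiently transfected with multiple cis-promoter-regulated reporter transcription units, so endogenous transcription factor activity is measured. Reporter mRNA read 24 hours after dosing by RT-PCR, fluorescent labelling and capillary electrophoresis; bidirectional fitting against DMSO.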

Test [8] can be described thus: ATG_TAL_CIS: Attagene CIS-FACTORIAL HepG2 Assay for human TAL Basal Promoter (AID 2282966).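 Note: background control endpoint measuring basal TAL promoter reporter mRNA not a specific factor.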 Conditions: HepG2 Attagene cis-factorial TAL promoter reporter; actives raise or lower the signal. A digest of the protocol:
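HepG2 cells transiently transfected with multiplexed cis-promoter reporter units, dosed 24 h. Reporter mRNA quantified by RT-PCR, 6-FAM labelling, HpaI digestion and capillary electrophoresis; TAL basal promoter serves as background control, fitted bidirectionally versus DMSO.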

Test [9] in a line: ATG_TGFb_CIS: Attagene CIS-FACTORIAL HepG2 Assay for human Transforming Growth Factor (TGF) (AID 2282967). Conditions: HepG2 Attagene CIS TGFb reporter, mRNA transcription; actives raise or lower the signal. In a few lines: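 After a 24-hour incubation with compound, transfected HepG2 cells were lysed for RNA; reporter cDNA was amplified, fluorescently end-labeled and separated by CE. DMSO served as baseline for bidirectional fits.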

Test [10] can be described thus: ATG_VDRE_CIS: Attagene CIS-FACTORIAL HepG2 Assay for human Vitamin D Receptor Element (VDRE) (AID 2282968). To be noted: HepG2 VDRE cis-reporter transcription, actives raise or lower the signal. A digest of the protocol: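 HepG2 cells transiently transfected with cis-element reporter units, dosed 24 h; reporter mRNA measured by RT-PCR, 6-FAM labeling, HpaI digestion and capillary electrophoresis. Activity fitted bidirectionally against DMSO baseline.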

Test [11] deals with Nuclear receptor subfamily 1 group I member 3 (Homo sapiens) (UniProt Q14994). In words: ATG_CAR_TRANS: Attagene TRANS-FACTORIAL HepG2 Assay for human Constitutive Androstane Receptor (CAR) (AID 2282969; active = hit-call score of the fitted dose curve at least 0.9, where 1 is the maximum;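 note: activators raise reporter mRNA above DMSO so AC50 marks induction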). To be noted: HepG2 Attagene TRANS-FACTORIAL CAR reporter. In a few lines: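 HepG2 cells transiently transfected with multiplexed GAL4-UAS reporter units expressing chimeric NR-Gal4 proteins; compound exposure 24 h. Reporter mRNA measured by RT-PCR, 6-FAM labelling, HpaI digestion and capillary electrophoresis; gain-of-signal fitted against DMSO baseline.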

Test [12] addresses X-box-binding protein 1 (Homo sapiens) (UniProt P17861). The experiment in a line: ATG_Xbp1_CIS: Attagene CIS-FACTORIAL HepG2 Assay for human X-box Binding Protein 1 (XBP1) (AID 2282972). Conditions: HepG2 XBP1 cis-element reporter, Attagene multiplex; actives raise or lower the signal. In a few lines:
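Fluorescence-labelled cDNA fragments from reporter transcripts, separated by capillary electrophoresis, give the signal. Source: HepG2 cells transfected with promoter-driven reporter units, harvested 24 h post-dose. DMSO served as reference for bidirectional curve fitting.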

The nature of test [13]: ATG_M_19_TRANS: Attagene TRANS-FACTORIAL HepG2 Assay for M19 Transcription Factor (Internal Marker) (AID 2282974; active = hit-call score of the fitted dose curve at least 0.9, where 1 is the maximum). To be noted: HepG2 Attagene TRANS-FACTORIAL M19 internal marker reporter. A digest of the protocol:
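Fluorescence of 6-FAM-labelled reporter cDNA fragments, separated by capillary electrophoresis, served as the readout. These derived from HepG2 cells carrying transfected GAL4-UAS reporter units after 24 h dosing, with DMSO as negative control.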

The target of test [14] is Glucocorticoid receptor (Homo sapiens) (UniProt P04150). The experiment in a line: ATG_GR_TRANS: Attagene TRANS-FACTORIAL HepG2 Assay for human Glucocorticoid Receptor (GR) (AID 2282978; active = hit-call score of the fitted dose curve at least 0.9, where 1 is the maximum;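 note: activators score as hits since higher reporter transcript over DMSO is fitted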). To be noted: HepG2 Attagene TRANS GR reporter, mRNA transcription. A digest of the protocol:
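Fluorescent capillary-electrophoresis quantitation of reporter mRNA is the readout, taken 24 h after dosing human HepG2 cells carrying transiently transfected GAL4-UAS reporter units activated by chimeric NR-GAL4 fusions; activity scored as induction over DMSO.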

The nature of test [15]: ATG_SREBP_CIS: Attagene CIS-FACTORIAL HepG2 Assay for human Sterol Regulatory Element Binding (SREBP) (AID 2282962). To be noted: HepG2 Attagene cis-factorial SREBP reporter, mRNA; actives raise or lower the signal. In a few lines:
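mRNA induction of transfected cis-promoter reporters in HepG2 cells, 24 h post-dose. Detection: RT-PCR with 6-FAM-labelled products, HpaI digest, capillary electrophoresis. DMSO served as negative control and baseline.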

Test [16] addresses Estrogen receptor (Homo sapiens) (UniProt P03372). In words: ATG_ERa_TRANS: Attagene TRANS-FACTORIAL HepG2 Assay for human Estrogen Receptor alpha (ERa) (AID 2282970; active = hit-call score of the fitted dose curve at least 0.9, where 1 is the maximum). Conditions: HepG2 Attagene TRANS ERa GAL4 reporter, mRNA. A digest of the protocol: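 HepG2 cells transiently transfected with multiplexed GAL4-UAS reporter units read out chimeric NR-Gal4 activity. After 24 h compound exposure, reporter mRNA was quantified by RT-PCR, 6-FAM labeling, HpaI digestion and capillary electrophoresis, relative to DMSO.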

Test [17] can be described thus: ATG_GAL4_TRANS: Attagene TRANS-FACTORIAL HepG2 Assay for GAL4 (Internal Marker) (AID 2282976; active = hit-call score of the fitted dose curve at least 0.9, where 1 is the maximum). Conditions: HepG2 Attagene TRANS GAL4 internal marker reporter. In a few lines:
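Background-control readout: GAL4-UAS reporter transcript in transiently transfected HepG2 cells after 24 h compound exposure. Measured by RT-PCR, 6-FAM primer extension, HpaI digest and capillary electrophoresis; gain-of-signal fit versus DMSO.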

Sequence of Transcription factor Sp1 (Homo sapiens) (P08047 whole entry, looked up): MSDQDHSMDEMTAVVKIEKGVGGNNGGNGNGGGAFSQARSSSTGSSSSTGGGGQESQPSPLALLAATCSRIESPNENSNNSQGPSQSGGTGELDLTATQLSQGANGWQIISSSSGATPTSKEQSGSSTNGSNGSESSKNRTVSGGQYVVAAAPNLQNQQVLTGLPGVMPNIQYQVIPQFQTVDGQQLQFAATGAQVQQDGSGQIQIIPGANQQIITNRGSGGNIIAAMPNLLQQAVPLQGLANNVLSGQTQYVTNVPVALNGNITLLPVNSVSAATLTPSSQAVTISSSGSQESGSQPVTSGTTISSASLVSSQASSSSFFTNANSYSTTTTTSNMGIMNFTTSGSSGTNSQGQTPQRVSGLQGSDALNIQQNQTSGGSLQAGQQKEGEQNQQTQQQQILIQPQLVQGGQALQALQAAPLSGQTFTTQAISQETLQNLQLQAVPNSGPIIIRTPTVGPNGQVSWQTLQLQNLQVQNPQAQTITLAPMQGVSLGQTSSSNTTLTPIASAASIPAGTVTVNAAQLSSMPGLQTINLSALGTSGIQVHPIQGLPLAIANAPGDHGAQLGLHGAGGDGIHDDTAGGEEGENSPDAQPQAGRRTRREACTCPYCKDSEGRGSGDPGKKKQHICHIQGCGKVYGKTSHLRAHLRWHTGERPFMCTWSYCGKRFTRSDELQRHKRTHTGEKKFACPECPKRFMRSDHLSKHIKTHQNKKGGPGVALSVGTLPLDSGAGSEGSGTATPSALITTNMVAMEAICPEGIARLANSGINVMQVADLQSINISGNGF
Sequence of Signal transducer and activator of transcription 3 (Homo sapiens) (P40763 whole entry, looked up): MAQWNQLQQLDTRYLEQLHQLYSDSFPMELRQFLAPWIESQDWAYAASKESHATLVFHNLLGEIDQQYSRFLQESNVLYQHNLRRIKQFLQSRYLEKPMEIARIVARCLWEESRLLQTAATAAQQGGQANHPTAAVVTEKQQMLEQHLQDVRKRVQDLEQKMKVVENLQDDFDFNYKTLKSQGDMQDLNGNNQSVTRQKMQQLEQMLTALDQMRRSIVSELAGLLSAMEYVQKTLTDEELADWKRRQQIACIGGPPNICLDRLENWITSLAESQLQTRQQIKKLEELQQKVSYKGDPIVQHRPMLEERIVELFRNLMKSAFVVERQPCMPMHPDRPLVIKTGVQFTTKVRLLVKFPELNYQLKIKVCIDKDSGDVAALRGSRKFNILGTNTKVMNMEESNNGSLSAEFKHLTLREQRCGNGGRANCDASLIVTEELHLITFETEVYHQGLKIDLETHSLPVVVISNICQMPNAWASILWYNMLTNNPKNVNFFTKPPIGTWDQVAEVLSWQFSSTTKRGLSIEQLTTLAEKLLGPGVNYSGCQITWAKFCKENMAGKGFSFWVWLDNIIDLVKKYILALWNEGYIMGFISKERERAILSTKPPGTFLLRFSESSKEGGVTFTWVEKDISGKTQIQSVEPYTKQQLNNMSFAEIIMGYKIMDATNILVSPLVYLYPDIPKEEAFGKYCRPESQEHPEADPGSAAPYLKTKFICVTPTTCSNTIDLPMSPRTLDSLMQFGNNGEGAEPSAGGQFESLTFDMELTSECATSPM
Sequence of Estrogen receptor (Homo sapiens) (P03372 whole entry, looked up, the tested form may be a part): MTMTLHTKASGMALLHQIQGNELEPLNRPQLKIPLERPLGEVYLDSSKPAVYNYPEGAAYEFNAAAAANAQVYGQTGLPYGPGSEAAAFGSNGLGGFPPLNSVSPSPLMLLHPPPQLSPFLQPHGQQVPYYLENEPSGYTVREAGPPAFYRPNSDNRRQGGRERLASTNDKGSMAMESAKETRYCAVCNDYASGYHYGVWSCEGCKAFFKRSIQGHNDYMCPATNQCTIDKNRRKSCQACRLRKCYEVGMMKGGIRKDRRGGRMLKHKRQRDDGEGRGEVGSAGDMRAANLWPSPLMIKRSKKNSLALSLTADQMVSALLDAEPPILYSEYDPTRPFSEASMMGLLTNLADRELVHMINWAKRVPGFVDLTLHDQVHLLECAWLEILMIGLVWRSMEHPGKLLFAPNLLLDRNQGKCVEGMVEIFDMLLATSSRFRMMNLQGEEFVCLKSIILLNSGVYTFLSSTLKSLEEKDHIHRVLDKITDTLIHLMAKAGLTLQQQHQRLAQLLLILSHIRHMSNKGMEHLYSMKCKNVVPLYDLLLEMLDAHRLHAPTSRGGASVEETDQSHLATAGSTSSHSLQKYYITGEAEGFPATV
Sequence of X-box-binding protein 1 (Homo sapiens) (P17861 whole entry, looked up, the tested form may be a part): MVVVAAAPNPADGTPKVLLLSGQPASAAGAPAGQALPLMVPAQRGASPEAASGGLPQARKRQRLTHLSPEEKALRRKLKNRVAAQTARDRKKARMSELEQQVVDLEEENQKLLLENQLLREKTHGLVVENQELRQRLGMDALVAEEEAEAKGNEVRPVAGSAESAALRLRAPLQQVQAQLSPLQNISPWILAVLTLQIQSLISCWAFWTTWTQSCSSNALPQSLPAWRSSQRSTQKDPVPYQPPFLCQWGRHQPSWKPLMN
Sequence of Nuclear receptor subfamily 1 group I member 3 (Homo sapiens) (Q14994 whole entry, looked up, the tested form may be a part): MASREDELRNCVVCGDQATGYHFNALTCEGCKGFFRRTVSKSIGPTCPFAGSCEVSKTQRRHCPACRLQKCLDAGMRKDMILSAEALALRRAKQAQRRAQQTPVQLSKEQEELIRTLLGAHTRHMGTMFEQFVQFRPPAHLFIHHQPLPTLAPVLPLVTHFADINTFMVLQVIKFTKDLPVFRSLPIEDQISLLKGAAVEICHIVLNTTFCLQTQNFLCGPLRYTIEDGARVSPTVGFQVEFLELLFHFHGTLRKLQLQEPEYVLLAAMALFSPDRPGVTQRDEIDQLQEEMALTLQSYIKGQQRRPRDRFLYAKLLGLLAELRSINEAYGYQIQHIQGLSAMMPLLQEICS
Sequence of Glucocorticoid receptor (Homo sapiens) (P04150 whole entry, looked up, the tested form may be a part): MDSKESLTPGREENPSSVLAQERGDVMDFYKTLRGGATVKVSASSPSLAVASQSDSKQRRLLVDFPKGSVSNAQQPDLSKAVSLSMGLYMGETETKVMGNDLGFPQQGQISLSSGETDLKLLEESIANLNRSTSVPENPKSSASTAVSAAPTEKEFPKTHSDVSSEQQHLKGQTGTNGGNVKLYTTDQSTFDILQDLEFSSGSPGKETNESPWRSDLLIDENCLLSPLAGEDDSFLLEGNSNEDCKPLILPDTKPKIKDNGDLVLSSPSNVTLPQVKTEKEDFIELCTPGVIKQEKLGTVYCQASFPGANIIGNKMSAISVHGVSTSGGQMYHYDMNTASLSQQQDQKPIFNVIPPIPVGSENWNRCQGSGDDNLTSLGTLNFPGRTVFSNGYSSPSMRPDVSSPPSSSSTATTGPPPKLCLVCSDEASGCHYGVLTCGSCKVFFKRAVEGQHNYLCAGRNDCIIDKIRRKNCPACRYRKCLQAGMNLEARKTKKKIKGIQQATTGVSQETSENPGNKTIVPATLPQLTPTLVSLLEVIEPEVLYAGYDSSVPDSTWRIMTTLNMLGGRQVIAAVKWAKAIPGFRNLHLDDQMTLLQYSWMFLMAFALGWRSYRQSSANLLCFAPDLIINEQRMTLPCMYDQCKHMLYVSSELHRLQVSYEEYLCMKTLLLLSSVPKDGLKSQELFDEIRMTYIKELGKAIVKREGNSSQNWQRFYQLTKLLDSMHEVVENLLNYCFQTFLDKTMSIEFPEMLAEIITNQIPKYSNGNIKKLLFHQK

As to `CC(C)(C)c1ccc(CCC=O)cc1`, the AC50 (commonly the concentration giving half of the maximal activity seen) is 22.3 µM (active) in test [1] and 162 µM (active) in [7]. The result in test [2], in test [3], in test [4], in test [5], in test [6] and in test [8] was inactive. In addition, the outcome in test [9], in [10], in test [11], in test [12], in test [13] and in test [14] was inactive.

`NC(=NCCCCCCN=C(N)/N=C(\N)Nc1ccc(Cl)cc1)/N=C(\N)Nc1ccc(Cl)cc1`: the result in test [1], in test [3], in test [4], in test [15], in test [5] and in [6] was inactive. Also, the molecule was classed as inactive in [8], in test [9], in test [11], in test [16] and in test [12]. Besides, the AC50 in test [3] is 22.1 µM (active) and 25.5 µM (active); in test [4] it was 159 µM (active) and 23.3 µM (active); in test [15] it was 23.3 µM (active); in test [8], 119 µM (active); in [9] it was 0.0763 µM (active).

`N=C(N)c1ccc(OCCCCCOc2ccc(C(=N)N)cc2)cc1`: the AC50 was 57.2 µM (active) in [1]; 59 µM (active) in [6]; 87.5 µM (active) in test [10]; 23.5 µM (active) in test [16]; 48.1 µM (active) in test [12]. Also, the result in test [2], in [3], in test [4], in [15], in [5] and in test [8] was inactive. For the same molecule, the result in [9], in test [17] and in test [14] was inactive.

Turning to `CN(Cc1cnc2nc(N)nc(N)c2n1)c1ccc(C(=O)N[C@@H](CCC(=O)O)C(=O)O)cc1`, in test [1], the half-maximal activity concentration (AC50) was 58.9 µM (active). Further, the result in test [2], in [3], in test [4], in test [15], in test [5] and in [6] was inactive. The molecule was called inactive in [7], in [8], in test [9], in test [16], in test [12] and in test [13]. The outcome in [17] was inactive.
